Compound activity: PubChem, The Scripps Research Institute Molecular Screening Center
An excerpt weighted towards active compounds, which were near 0.9% of everything screened.
PPARg SRC-3 ag = agonists of human PPARgamma SRC-3 coactivator recruitment | AID 731 | biochemical PPARgamma/SRC-3 coactivator recruitment assay | activation, % at 8 µM | 200,000 tested, 0.26% active | P37231; in the data active = activation above about 23%
Target sequence (P37231 whole entry, looked up): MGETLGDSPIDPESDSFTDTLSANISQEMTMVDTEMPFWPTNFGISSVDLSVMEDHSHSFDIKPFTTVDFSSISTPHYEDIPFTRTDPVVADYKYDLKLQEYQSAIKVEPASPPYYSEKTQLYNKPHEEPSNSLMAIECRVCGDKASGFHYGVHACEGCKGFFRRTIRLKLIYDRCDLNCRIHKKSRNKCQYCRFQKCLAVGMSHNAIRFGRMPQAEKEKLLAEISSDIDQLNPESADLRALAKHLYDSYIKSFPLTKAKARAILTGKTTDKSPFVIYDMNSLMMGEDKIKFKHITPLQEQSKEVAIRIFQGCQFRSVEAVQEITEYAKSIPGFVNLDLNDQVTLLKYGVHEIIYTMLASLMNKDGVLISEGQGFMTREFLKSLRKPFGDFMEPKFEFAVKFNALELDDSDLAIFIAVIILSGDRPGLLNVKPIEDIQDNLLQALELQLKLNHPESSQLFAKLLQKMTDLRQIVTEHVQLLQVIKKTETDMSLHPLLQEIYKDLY
SRC3 TRFRET art = TR-FRET artefact, counter-screen to PPARgamma/SRC-3 agonist assay; PPARgamma/SRC-3 format; stronger effect = higher value; TR-FRET ratio at 8 µM; 99,000 tested, 0.39% active
TR-FRET SRC-2 ct = TR-FRET artefact, counter-screen to PPARgamma/SRC-2 agonist assay | stronger effect = higher value | TR-FRET ratio at 8 µM | 200,000 tested, 0.4% active | AID 1049
SRC1 TRFRET art = counter-screen for PPARgamma SRC-1 recruitment agonists: TR-FRET artefact; TR-FRET detection artefact counter-screen, emission ratio; stronger effect = higher value; TR-FRET ratio at 8 µM; 99,000 tested, 0.34% active; in the data active = TR-FRET ratio above about 2300
PPARg SRC2 recr = promotes SRC-2 coactivator recruitment by human PPARgamma | PPARgamma LBD-SRC-2 recruitment, biochemical | activation, % at 8 µM | 200,000 tested, 0.34% active | AID 1032; in the data active = activation above about 22%
PPARg SRC-1 ag = promotes SRC-1 coactivator recruitment by human PPARgamma | P37231 | PPARgamma-SRC-1 coactivator recruitment biochemical assay | activation, % at 8 µM | 200,000 tested, 0.41% active; in the data active = activation above about 19%
Hits are given with their value; i = inactive; nt = no result given. Rule as the data show it, unless noted: active = TR-FRET ratio above about 2000; inactive = the rest.

SMILES | PPARg SRC-3 ag | SRC3 TRFRET art | TR-FRET SRC-2 ct | SRC1 TRFRET art | PPARg SRC2 recr | PPARg SRC-1 ag
CCC(CC)C(=O)Nc1nnc(-c2cccs2)s1 | i | nt | i | nt | i | i
COC(=O)Cn1c(=NC(=O)c2sc3ccccc3c2Cl)sc2cc(S(N)(=O)=O)ccc21 | i | 2165 | 1991 | i | i | i
Cc1ccc(CNC(=O)COc2ccc(C(=O)c3ccc(F)cc3)cc2)cc1 | i | i | i | 2702 | i | 39
COc1ccc(OC)c(-c2c3cc(O)c(=O)cc-3oc3cc(O)c(O)cc23)c1 | i | i | i | i | 23 | i
Cc1cccc(-c2nnc(SCC#N)n2-c2cccc(Cl)c2)c1 | i | nt | i | nt | i | i
Cc1ccc(-n2c(=S)[nH]c3c(oc4ccccc43)c2=O)cc1C | i | i | i | i | i | i
Cc1cc(C(=O)N/N=C/c2cn[nH]c2-c2ccccc2)cs1 | i | i | i | i | 25 | i
CCCS(=O)(=O)N1CCN(C(=O)COc2ccc(OC)cc2)CC1 | i | nt | i | nt | i | i
O=c1c2c3c(sc2ncn1/N=C/c1ccc([N+](=O)[O-])o1)CCCC3 | i | nt | i | nt | i | i
COc1ccc(-n2nc(C(=O)NCC(=O)Nc3ccccn3)c3ccccc3c2=O)cc1Cl | i | nt | i | nt | i | 23.4
CCOC(=O)c1sc2nc(CC(=O)OC)nc(NCc3ccc(F)cc3)c2c1C | i | nt | 3064 | nt | 57.2 | i
COc1cccc(N2CCN(C(=O)C3CCN(S(=O)(=O)c4cccs4)CC3)CC2)c1 | i | i | i | i | i | i
Cc1ccc(CSc2nc3ccsc3c(=O)n2Cc2ccccn2)cc1 | i | i | i | i | i | i
CCCc1c(O)nc(SCC(=O)O)[nH]c1=O | i | i | i | i | i | i
COc1ccc(-c2nc(NC(=O)c3n[nH]c(=O)c4ccccc34)sc2C)cc1 | i | i | i | i | i | i
CCC(=O)Nc1cc(C(=O)OC(C(=O)c2ccc(C)c(C)c2)c2ccccc2)ccc1C (stereo not given) | i | nt | i | nt | i | i
Cc1ccc(N2C(=O)CC(Sc3ncn[nH]3)C2=O)cc1C (stereo not given) | i | nt | i | nt | i | i
Cc1cc2cc(CNC(=O)c3ccc(S(=O)(=O)N(C)C)cc3)ccc2n1C | i | nt | 2108 | nt | i | i
CC1=NN(C(=O)Cn2ccc([N+](=O)[O-])n2)C(O)(C(F)(F)F)C1 (stereo not given) | i | i | i | i | 23 | i
COC(=O)CSc1nc2cc3c(cc2cc1C#N)OCO3 | i | nt | i | nt | i | 81
CC(=O)c1c(N2CCN(c3ccc(F)cc3)CC2)nc(=S)n(Cc2ccccc2)c1C | i | 2117 | i | i | i | i
O=C(O)C1CC=CCC1C(=O)Nc1cccc(Cl)c1 (stereo not given) | i | nt | i | nt | i | i
CCOC(=O)C1=C(C)Nc2ccccc2N=C1NC(=O)c1cccc(S(=O)(=O)N(C)C)c1 | i | nt | i | nt | i | i
Cc1ccc2nc(-c3ccc(SCC(=O)N4CCc5ccccc54)nc3)[nH]c2c1 | i | 2738 | i | i | i | i
Cc1nnc(SCc2ccccc2)n1N | i | i | i | i | i | 22
SMILES | PPARg SRC-3 ag | SRC3 TRFRET art | TR-FRET SRC-2 ct | SRC1 TRFRET art | PPARg SRC2 recr | PPARg SRC-1 ag
O=C(COC(=O)c1sc2cc(F)ccc2c1Cl)Nc1ncc(Cl)cc1Cl | i | i | i | i | i | i
CC(=O)c1cccc(NC(=O)CN2C(=S)NC(C)(C)CC2C)c1 (stereo not given) | i | i | i | i | i | i
CC1=C(C(=O)Nc2ccc(F)c(F)c2)C(c2cccs2)NC(=S)N1 (stereo not given) | i | i | 1973 | 2450 | i | i
N#Cc1c(SCC(N)=O)nc2c(c1-c1ccc(OCc3ccccc3)cc1)CCCC2 | 71 | nt | i | nt | i | 63
CCOc1cc(C=O)ccc1OS(=O)(=O)c1ccc(NC(C)=O)cc1 | i | i | i | i | i | i
Cc1cc(C(=O)OCC(=O)c2ccc3c(c2)OCCO3)c(C)o1 | i | nt | i | nt | i | i
CCOc1ccc(C2C([N+](=O)[O-])=C(C)N(C)C(=O)N2C)cc1OC (stereo not given) | i | i | i | i | i | i
CCOC(=O)CCNC(=O)Nc1ccc2nc(C)n(Cc3cccc(Cl)c3)c(=O)c2c1 | i | nt | 1989 | nt | i | i
C=COC(=O)CSc1nc(-c2cccs2)ccc1C#N | i | nt | 2052 | nt | i | i
O=C(c1cc(-c2cccs2)nc2ccccc12)N1CCN(S(=O)(=O)c2ccccc2)CC1 | i | nt | 2313 | nt | i | i
C=CCc1cc(/C=C2/NC(=O)N(CC)C2=O)cc(OCC)c1OCc1ccc(C(=O)O)cc1 | i | i | i | i | i | i
COC(=O)c1cnn(-c2nc3c(C)cccc3s2)c1C | i | nt | i | nt | i | 61
O=C1c2cccc(OCC(=O)N3CCCc4ccccc43)c2CCN1Cc1ccc(Br)cc1 | i | i | i | i | i | i
COC(=O)CSc1nc(C)c(C(=O)Nc2ccccc2C)c(-c2ccc(Cl)cc2)c1C#N | i | 2162 | i | i | i | i
CCCc1cc(=O)[nH]c(SCC(=O)NCCC2=CCCCC2)n1 | i | i | i | i | i | i
CCCC(CCC)C(=O)Nc1ccc2c(c1)N(C(=O)CCN1CCN(C)CC1)c1ccccc1CC2 | i | i | i | i | i | i
Cc1ccc([N+](=O)[O-])cc1S(=O)(=O)n1ccnc1C | i | i | i | i | i | i
CCCN(C(=O)COc1ccc(Cl)cc1Cl)c1c(N)n(Cc2ccccc2)c(=O)[nH]c1=O | i | i | i | i | i | i
COc1cccc(-c2csc(N3CCN(C(=O)NC45CC6CC(CC(C6)C4)C5)CC3)n2)c1 | i | nt | 2123 | nt | i | i
O=C(O)C1CSC2(c3ccc(Br)cc3)CCC(=O)N12 (stereo not given) | i | i | i | i | i | i
O=c1[nH]n(-c2ccccc2)c(=O)c2ccccc12 | i | i | i | i | i | 20.5
Cc1cccc(C(C)C)c1NC(=O)c1ccc(COc2ccc3c(C)cc(=O)oc3c2)cc1 | i | 2221 | 2255 | 2539 | i | i
COc1cccc(N/C(N)=N/c2nc(CSc3ccccn3)cc(=O)[nH]2)c1 | i | i | i | i | i | i
O=C(COC(=O)c1cc(Br)ccc1O)Nc1cc(S(=O)(=O)N2CCCC2)ccc1Cl | i | 2102 | i | i | i | i
OC1(c2ccc(Cl)cc2)CN(c2ccccc2)C2=[N+]1CCS2 (stereo not given) | i | i | i | i | i | i
SMILES | PPARg SRC-3 ag | SRC3 TRFRET art | TR-FRET SRC-2 ct | SRC1 TRFRET art | PPARg SRC2 recr | PPARg SRC-1 ag
Cc1cc(C)c(S(=O)(=O)N2CCCCC2)c(C)c1N(C)S(=O)(=O)c1ccccc1 | i | nt | i | nt | i | i
N#Cc1c(N)sc(=S)c2c1CCCC2 | i | nt | 2023 | nt | i | i
O=c1cnnc(SCc2ccc([N+](=O)[O-])cc2)[nH]1 | 73 | i | i | i | 45 | 79
CCOc1ccc2[nH]c(=O)c(C(c3nnnn3C3CCCCC3)N3CCN(C)CC3)cc2c1 (stereo not given) | i | i | i | i | i | 23
CCOC(=O)C1=C(C)Nc2ccccc2N=C1NC(=O)c1ccc(Cl)c(S(=O)(=O)N2CCCC2)c1 | i | 2223 | i | i | i | i
Cc1[nH]c2ccccc2c1/C=C(\C#N)C(=O)NCc1ccccc1 | i | i | i | i | i | i
CSc1ccc(CN(C)C(C)C(=O)NCc2ccccc2)cc1 (stereo not given) | i | i | i | i | i | i
COc1ccc(-c2c(C#N)c(C)nc3c2C(=O)c2ccccc2-3)cc1 | i | nt | i | nt | i | 24
